Screens (PubChem BioAssay)
PLCb3 inh: human PLC-beta3 inhibitors, primary screen, biochemical, fluorescence | 1-phosphatidylinositol 4,5-bisphosphate phosphodiesterase beta-3 (Homo sapiens), Q01970 | Purified PLC-beta3, fluorogenic substrate | inhibition, % at 12.2 µM | hit rate 0.18% among 370,000 | AID 720704, 2013; in the data active = inhibition above about 11%;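 note: 0% = median of compound wells on plate and 100% = full blocker control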
sPLA2-III inh: human group III sPLA2 inhibitors, primary screen, biochemical, QFRET, BODIPY PC-A2 liposome substrate; Group 3 secretory phospholipase A2 (Homo sapiens), Q9NZ20; QFRET BODIPY PC-A2 liposome hydrolysis, fluorescence; inhibition, % at 12.2 µM; hit rate 0.56% among 370,000;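 active = inhibition above mean plus 3 SD of compounds lying within the high and low control bounds, cut at about 19% in these data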;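 note: 0% = median of test compound wells and 100% = no enzyme DMSO wells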
Target sequence (Q9NZ20 whole entry, looked up): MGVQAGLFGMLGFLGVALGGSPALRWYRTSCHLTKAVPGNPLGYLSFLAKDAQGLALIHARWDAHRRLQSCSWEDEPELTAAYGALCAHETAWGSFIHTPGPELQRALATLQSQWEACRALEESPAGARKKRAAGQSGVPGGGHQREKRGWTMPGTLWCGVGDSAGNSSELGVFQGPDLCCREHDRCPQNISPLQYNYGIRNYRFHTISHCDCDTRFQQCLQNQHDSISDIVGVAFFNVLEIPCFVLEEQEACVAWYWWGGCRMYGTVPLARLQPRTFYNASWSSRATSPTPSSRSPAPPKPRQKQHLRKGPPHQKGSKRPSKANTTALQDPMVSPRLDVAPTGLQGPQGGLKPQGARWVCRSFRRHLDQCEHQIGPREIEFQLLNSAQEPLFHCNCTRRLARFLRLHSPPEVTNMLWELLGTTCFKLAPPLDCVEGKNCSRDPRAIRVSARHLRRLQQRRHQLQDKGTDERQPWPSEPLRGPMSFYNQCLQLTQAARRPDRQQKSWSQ
PLC-gamma1 inh: PLC-gamma1 enzyme inhibitors, primary screen, biochemical, fluorescence, purified enzyme | inhibition, % at 12.2 µM | AID 720700, 2013 | hit rate 0.84% among 370,000 | 1-phosphatidylinositol 4,5-bisphosphate phosphodiesterase gamma-1 (Homo sapiens), P19174 | fluorogenic substrate; in the data active = inhibition above about 9.5%
Yeast superoxide: reduction of superoxide in aged yeast, primary screen, HTS; S. cerevisiae aged cells, superoxide DHE fluorescence; hits give low values; superoxide response (% of plate mean), % at 10 µM; hit rate 0.18% among 330,000;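 active = superoxide response under a set limit, about three screen SD below normal, cut at about 65% in these data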;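 note: yeast aged for seven days with compound at 30 °C before DHE staining; 100% = average MFI of all compound-treated wells on the plate with controls excluded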
HIF act: HIF pathway transcriptional activators, primary screen, cell-based, U2OS HRE-luciferase, luminescence; hit rate 0.32% among 300,000; U2OS HRE-luciferase reporter; normalized: DMSO 0%, desferrioxamine 100%; activation, % at 7.5 µM (by protocol);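 active = mean activation of at least 10% of the iron chelator positive control signal, with at least half of replicates also reaching 10%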
AHR act: AHR activators, primary screen, cell-based, luminescence, luciferase reporter, human. Aryl hydrocarbon receptor (Homo sapiens), P35869. AHR-responsive luciferase reporter cells. activation, % at 5 µM. hit rate 2.5% among 320,000; in the data active = activation above about 47%;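 note: 0% = vehicle wells and 100% = reference agonist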
An asterisk follows results filed as active; i = inactive; . = no result shown. Most compounds without a hit are left out; they make up all but 3.9% or so of the library.

SMILES	PLCb3 inh	sPLA2-III inh	PLC-gamma1 inh	Yeast superoxide	HIF act	AHR act
Clc1ccc(-c2cc(-c3nnc4sc(Cc5cccs5)nn34)[nH]n2)cc1	7	-62	8	.	.	.
O=C(CSCc1c(Cl)cccc1Cl)Nc1ccc2c(c1)OCO2	-2	-11	2	99	1	47*
CCCn1c(=O)c(C(=O)Nc2ncccc2O)c(O)c2ccccc21	-13	-2	-1	92	-1	.
C/C(=N\NC(=O)c1cccc([N+](=O)[O-])c1)c1ccncc1	4	0	1	104	-1	78*
CN(Cc1ccco1)C(=O)c1cccc2c1C(=O)N(Cc1cccnc1)C2	-1	3	2	.	.	.
c1ccc(-c2nc(NC3CCCC3)c3ccccc3n2)cc1	-9	-2	2	107	-2	53*
Cc1ccccc1CNC1CCC12CCC(c1ccccc1)CC2 (configuration not stated)	2	6	2	.	.	.
CC(C)C(NC(=O)c1ccc2c(c1)OCCO2)c1nc2ccccc2[nH]1 (configuration not stated)	-4	-2	0	99	0	3
S=C(Nc1ccccn1)Nc1ccccc1Cl	-8	11	-3	111	2	68*
COC(=O)C1CN(Cc2ccc(OC)cc2)CCS(=O)(=O)N1Cc1cn(CCOC(C)=O)nn1 (configuration not stated)	2	8	2	.	.	.
CCC1N=C(SC)NC(C)=C1C(=O)c1ccccc1 (configuration not stated)	-3	4	0	81	0	5
C=CCOc1nc(-c2ccncc2)nc2ccccc12	3	-2	0	98	0	52*
Cc1ccc(NC2=NC3(CCCC3)N=C(N)N2)c(C)c1	-3	1	6	62*	0	17
C/C(=N\NC(=O)c1nnn(-c2nonc2N)c1-c1cccs1)c1cccnc1	-16	-5	7	104	0	63*
O=C(Nc1ccc2c(c1)CCC2)Nc1ccccc1Cl	-4	-8	-1	103	2	1
COc1ccc(CCNC(=O)CCN2C(=O)COc3ccc(C)cc32)cc1OC	2	2	2	117	0	-2
Clc1cccc(-c2nnc(-c3ccno3)o2)c1	-7	0	5	119	0	-1
Fc1ccc2cc(-c3ccccc3F)ncc2c1	3	0	0	110	.	76*
O[C@H](COc1cccc(Cl)c1)CN1CCC(C(O)(c2ccccc2)c2ccccc2)CC1	3	-15	3	.	.	.
Cc1cc(C)c(C(N)=O)c(Nc2cccc3ccccc23)n1	-9	4	-6	94	-1	52*
Cc1cc(C(=O)COC(=O)C2=NNC(=O)CC2)c(C)n1CCc1ccccc1	-4	-2	3	107	0	69*
COc1cccc(/C=N/Nc2nc(Nc3ccccc3)nc(-n3nc(C)cc3C)n2)c1O	-6	16	-6	107	2	60*
Cc1nn(C)c(C(=O)Nc2ccc3c(c2)OCO3)c1[N+](=O)[O-]	-10	0	-1	99	1	.
CSc1ccc(NC(=O)NN(c2ccccc2)C2CCS(=O)(=O)C2)cc1 (configuration not stated)	1	9	1	.	.	.
CCn1ncc(Br)c1C(=O)Nc1sc2c(c1C(N)=O)CCC2	-15	-1	-13	123	0	49*
SMILES	PLCb3 inh	sPLA2-III inh	PLC-gamma1 inh	Yeast superoxide	HIF act	AHR act
N#Cc1ccc(CSc2nc(N)cc(N)n2)cc1	-4	-3	3	91	-8	2
O=C(NC(=S)Nc1cc([N+](=O)[O-])ccc1Cl)c1ccccc1	1	11	2	111	3	71*
O=C(Cn1cnc2ccccc2c1=O)N1CCCCC1	3	7	7	.	.	.
C=CCNC1=C(Cl)C(=O)c2ccccc2C1=O	4	5	1	147	0	52*
CC(C)(C)C(=O)N1CCC[C@]2(CC[C@H](CCC#N)O2)C1	-2	5	0	.	.	.
CCOC(=O)N1CCN(C(=O)C[C@@H]2C[C@]3(C(=O)OCC)CCC4=C3N(CCC4)C2=O)CC1	-1	8	0	.	.	.
Oc1ccc2ccccc2c1C=Nc1ccccc1-c1nc2ccccc2[nH]1	i	-7	i	73	1	65*
O=S(=O)(c1ccccc1)N(Cc1nc(-c2ccccc2)no1)C1CCCCC1	-13	-5	15*	100	0	7
Cn1cc(/C=N/NC(=O)c2cc3cc(Br)ccc3o2)c2ccccc21	-57	19	-37	93	1	22
CCC(C)(C)C(=O)N1CCC(C(=O)NC2CCCc3ccccc32)CC1 (configuration not stated)	1	0	1	.	.	.
Cc1ccc(-c2c(C(=O)NCC(C)C)oc(=O)c3ccccc23)cc1	0	9	3	.	.	.
COc1ccc2oc(=O)cc(CN3CCN(Cc4ccccc4)CC3)c2c1	-68	11	-45	.	.	.
CCn1c(=O)c2ccccc2n(Cc2cccc([N+](=O)[O-])c2)c1=O	4	0	2	100	0	0
CN1CCN(C(c2ccc(Br)cc2)c2cc(Cl)c3cccnc3c2O)CC1 (configuration not stated)	-28	20*	-17	134	7	10
Cc1ccccc1N1C(=O)C(Oc2ccc(Cl)cc2)C1CNCCCOC(C)C (configuration not stated)	2	-17	5	99	0	1
COc1ccccc1-c1nnc(SCC(=O)Nc2ccc(Cl)cc2Cl)o1	-2	-9	-3	99	2	57*
O=C(Nc1cccc(-c2cn3ccccc3n2)c1)C1CC1	-11	4	-4	98	37*	65*
Cc1ccc(Nc2nc(C)nc3c2oc2ccccc23)cc1	-130	-2	-93	86	1	61*
CCc1c(-c2cccc(OC)c2)ncn1Cc1cccc(-c2ccccc2)c1	-7	-24	1	.	.	.
O=C(c1ccccc1)n1ccc2ccccc21	-3	-4	-1	104	2	62*
COc1cccc(C(C(=O)NCC2CCCO2)N(C(=O)Cn2nnc3ccccc32)c2ccc(NC(C)=O)cc2)c1 (configuration not stated)	-1	0	-2	109	1	0
O=C(COc1cccc(F)c1)Nc1nc(-c2cccnc2)cs1	-23	-3	-13	108	.	54*
